Bioassay records (PubChem)
TbREL1 inh: TbREL1 RNA ligase inhibitors, primary screen, biochemical, FRET fluorescence; actives 0.49% (n = 89,000); TbREL1 RNA ligation; inhibition, % at 9.66 µM;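 active means inhibition above the mean inhibition across all screened compounds plus 3 SD, cut at about 11% in these data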;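 further: 0% = plate median of test wells and 100% = NSC42067 control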
Target sequence (P86926 whole entry, looked up): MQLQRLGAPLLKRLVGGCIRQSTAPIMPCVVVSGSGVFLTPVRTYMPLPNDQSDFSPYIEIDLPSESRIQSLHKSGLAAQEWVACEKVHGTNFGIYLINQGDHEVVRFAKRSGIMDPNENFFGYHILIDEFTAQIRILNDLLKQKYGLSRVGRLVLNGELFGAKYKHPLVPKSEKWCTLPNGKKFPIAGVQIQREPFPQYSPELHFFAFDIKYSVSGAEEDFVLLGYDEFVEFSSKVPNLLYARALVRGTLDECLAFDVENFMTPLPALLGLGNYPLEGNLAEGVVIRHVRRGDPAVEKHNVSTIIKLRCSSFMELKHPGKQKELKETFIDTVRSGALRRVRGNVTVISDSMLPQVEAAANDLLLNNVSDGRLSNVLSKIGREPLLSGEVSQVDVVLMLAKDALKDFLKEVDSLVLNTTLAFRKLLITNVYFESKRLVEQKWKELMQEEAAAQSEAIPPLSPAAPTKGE
TbREL1 confirm: TbREL1 RNA ligase inhibitors, confirmation, biochemical, FRET fluorescence, triplicate; shares compounds with TbREL1 inh; TbREL1 RNA ligation; actives 37% (n = 390); AID 1117282, 2014; inhibition, % at 9.66 µM;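 active means mean inhibition across replicates above a set limit taken from the earlier primary screen, cut at about 11% in these data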;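 further: 0% = REL1 with substrate and DMSO and 100% = REL1 plus control inhibitor NSC42067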
Active calls of the source: *. The full list was thinned out, with hits kept by preference.

SMILES	TbREL1 inh	others
O=C(NC1CCCCN(Cc2ccc(Cl)cc2)C1=O)c1cccs1 (stereo not given)	3
COc1ccc(-n2c(SCC(=O)Nc3cc(C)c(NC(=O)c4ccccc4)cc3OC)nnc2-c2ccco2)cc1	-2
Cc1cc(NS(=O)(=O)c2ccc(NC(=O)CSc3nnc(-c4cccnc4)n3-c3ccccc3)cc2)nc(C)n1	-2
O=C(NCC(c1ccccc1)c1ccccc1)[C@H](Cc1c[nH]c2ccccc12)NC1(C(=O)NC2CCCCC2)CCN(Cc2ccccc2)CC1	-4
Cc1c(Cl)c(-c2n[nH]c(=S)n2-c2ccccc2)nn1C	-5
C[C@H]1[C@H](NC(=O)c2ccc(C(F)(F)F)cc2)CC[C@@]23CCCN2C(=O)CCC[C@@H]13	-4
O=C(OCc1cn(Cc2cc(F)ccc2F)nn1)N1CCOCC1	2
CC1CN(c2nc3ccccc3nc2SCC(=O)N2CCN(S(=O)(=O)c3ccccc3)CC2)CC(C)O1 (stereo not given)	2
O=C1CCC[C@H]2C[C@H](NCc3cccc(F)c3)CC[C@]23CCCN13	5
CCCCCCSc1ccc(-c2nc3ccc(Cl)cn3c2NCCCC)cc1OC	-1
CCOC(=O)C(C)n1cnc2c(oc3ccccc32)c1=O (stereo not given)	17*
Cc1cc(C(N)=O)c2ccccc2n1	4
Cc1ccc(-c2cc(-c3nnc(SCC(=O)N4c5ccccc5Sc5ccccc54)n3N)[nH]n2)cc1	2
CCCCNc1c(-c2ccc(SC3CCCCC3)c(OC)c2)nc2ccc(Cl)cn12	25*
O=C(O)c1ccccc1-c1noc(-c2ccccc2F)n1	13*	TbREL1 confirm=4
O=C(O)CCCNC(=O)Cc1ccccc1	17*	TbREL1 confirm=0
CCn1c(SCC(=O)Nc2ccc(C(N)=O)cc2)nc2sc(C)c(C)c2c1=O	1
COc1ccc(CSc2nnc(SCC(=O)Nc3ccc(S(N)(=O)=O)cc3)s2)cc1	0
COC(=O)C1=C(C)N(C)C(=NCc2ccccc2C(F)(F)F)NC1c1cccc(F)c1 (stereo not given)	13*	TbREL1 confirm=18*
Cc1c(NC(=O)CN2CC(C)OC(C)C2)c(=O)n(-c2ccccc2)n1C (stereo not given)	13*
CCOc1ccccc1-c1nc(C(N)=O)c2[nH]c(=O)n(-c3ccc(F)cc3)c2n1	0
COC(=O)C1=C(C)N(Cc2ccccc2C(F)(F)F)C(=NCc2ccccc2)NC1c1ccc(Cl)cc1 (stereo not given)	14*	TbREL1 confirm=16*
CCCC1CCC2(CC1)CCC2OC(=S)Nc1cccc(Cl)c1 (stereo not given)	3
CSc1nc(-c2ccccc2)nn1S(=O)(=O)c1ccc(Cl)cc1	11*	TbREL1 confirm=3
Fc1cccc(CNC2CCC23CCC(c2ccccc2)CC3)c1 (stereo not given)	-1
SMILES	TbREL1 inh	others
O=C(CSc1nc2ccccc2o1)NN=C/C=C\c1ccccc1[N+](=O)[O-]	0
COCCN=C1N[C@@H](c2cccc(C(F)(F)F)c2)C(C(=O)OC)=C(C)N1Cc1ccccc1	14*	TbREL1 confirm=18*
CCN=C1NC(c2ccc(C(F)(F)F)cc2)C(C(=O)OC)=C(C)N1Cc1cccc(C(F)(F)F)c1 (stereo not given)	7
COC(=O)C1=C(C)N(C)C(=NCc2ccccc2C(F)(F)F)NC1c1ccc(C(F)(F)F)cc1 (stereo not given)	12*	TbREL1 confirm=10
CCCCCC(=O)NC1CCCCN(Cc2ccc(C)cc2)C1=O (stereo not given)	-5
C=CCN=C1NC(c2ccccc2C(F)(F)F)C(C(=O)OC)=C(C)N1Cc1cccc(C(F)(F)F)c1 (stereo not given)	15*	TbREL1 confirm=18*
CCOc1cc(/C=N/Nc2nc(N3CCCC3)nc(N3CCCC3)n2)ccc1O	-6
NC(COCc1ccccc1)c1csc(Nc2ccc(C(F)(F)F)cn2)n1 (stereo not given)	9
O=C(NCc1ccc(OC(F)(F)F)cc1)c1cccc2c1C(=O)c1ccc(N3CCCCC3)cc1S2(=O)=O	5
COC(=O)C1=C(C)N(Cc2ccccc2)C(=O)N[C@H]1c1cccc(F)c1	-2
O=C(Nc1cccc(F)c1)c1ccc(S(=O)(=O)N2CCOCC2)cc1	-2
CN(C)CCCN(C(=O)c1ccc(C(=O)c2ccccc2)cc1)c1nc2ccc(F)cc2s1	14*	TbREL1 confirm=10
COc1ccc(N2CCCN(CC(=O)Nc3ccccc3C)CC2)cc1	-9
Cc1cccc(CN(C)CCc2ccccn2)c1	2
CCOC(=O)N1CCN(C(=O)C[C@H]2C(=O)N(CCCOC)C3=CCCC[C@@]32C(=O)OCC)CC1	2
CCn1c(COc2ccccc2)nnc1SCC(=O)Nc1ccc(Oc2ccccc2)cc1	2
COc1ccc(OC)c(C(=O)CSc2nnc(SCc3cccc4ccccc34)s2)c1	-4
C[C@H](NC(N)=O)C(=O)OCC(=O)Nc1ccc(OC(F)F)cc1	12*	TbREL1 confirm=-1
CCC(C)N(C(=O)CNc1nnnn1-c1ccccc1)C(C)CC (stereo not given)	0
CNc1ccccc1/C(O)=C(\C#N)C(=O)NCc1cccs1	3
COC(=O)[C@H](CC1(c2cn(S(=O)(=O)CC[Si](C)(C)C)c3ccccc23)C(=O)Nc2ccccc21)NC(=O)OC(C)(C)C (stereo not given in full)	6
COc1ccc(-n2c(SCC(=O)Nc3ccc(S(=O)(=O)Nc4nccs4)cc3)nnc2-c2ccco2)cc1	4
COC(=O)C1=C(C)N(Cc2ccccc2)C(=S)NC1c1ccc(-c2ccccc2)cc1 (stereo not given)	-6
O=C(O)c1cc(Sc2ccc(Br)cc2)nc2ccccc12	0
COc1cccc(N2CCN(CC(=O)N(C)Cc3ccccc3Cl)CC2)c1	-3
SMILES	TbREL1 inh	others
CCC[C@H]1[C@@H](NS(=O)(=O)c2ccccc2[N+](=O)[O-])CC[C@@]23CCCN2C(=O)CCC[C@@H]13	-5
C[C@H]1[C@@H](NC(=O)c2ccc(C(C)(C)C)cc2)CC[C@@]23CCCN2C(=O)CCC[C@@H]13	6
CC(C)(C)c1ccc(-c2nnc(SCc3ccccc3)n2Cc2ccco2)cc1	6
COc1ccc2[nH]c3c(c2c1)CCN[C@]31C(=O)N(Cc2cn(Cc3ccccc3)nn2)c2ccc(F)cc21	4
Nc1nnc(SCCN2C(=O)c3ccccc3C2=O)s1	11*	TbREL1 confirm=3
COC(=O)C1=C(C(=O)OC)[C@@]2([C@@H](Cc3ccc(C)cc3)Nc3ccccc3)C=C[C@@H]1O2	4
O=C(N/C(=N\O)c1ccccc1)Nc1ccc(Cl)cc1	1
CCC[C@H]1[C@@H](OC(=O)NCc2ccc(Cl)cc2)CC[C@@]23CCCN2C(=O)CCC[C@@H]13	-3
Cc1ccc(NC(=S)NNC(=O)CSc2nnc(SCc3cccc4ccccc34)s2)cc1	-9
COc1cccc2cc(C(=O)N3CCN(c4ccccc4F)CC3)c(=O)oc12	6
Cc1cc(=O)[nH]c(SCC(=O)c2ccc(C)c(C)c2)n1	-2
OC(CNC1Cc2ccccc2C1)COc1ccc(F)cc1 (stereo not given)	4
Cc1ccc(-n2c(SCc3c(Cl)cccc3Cl)nnc2-c2ccco2)cc1	-1
S=C(Nc1cccc(Cl)c1)N(CCCN1CCCC1)Cc1cccn1Cc1ccc(Cl)cc1	11*	TbREL1 confirm=1
CCCCCCSc1cc(-c2nc3ccc(Cl)cn3c2NC2CCCCC2)ccc1OC	-2
Nc1nnc(SCC(=O)c2ccc3ccccc3c2)s1	-2
Cc1onc(-c2ccccc2Cl)c1C(=O)N1CCCCC1	-6
CN(C(=O)CCn1nnc(-c2cccs2)n1)C1CCCCC1	-4
N#Cc1cccc(Cn2ccc3ccc(-c4ccc5ccn(Cc6ccccc6)c5c4)cc32)c1	2
COC(=O)C1=C(C)N(Cc2cccc(C(F)(F)F)c2)C(=NCc2ccccc2C(F)(F)F)NC1c1ccccc1C(F)(F)F (stereo not given)	16*	TbREL1 confirm=24*
C=CCNCCOCCOc1ccc(C)cc1Br	5
